High-throughput results: PubChem BioAssay, National Center for Advancing Translational Sciences (NCATS)
In the library only some 3% were active in any assay of this set; here they are far more common.
PLK1 PBD inh = PLK1 (human) polo-box domain binding inhibition | P53350 | Plk1 PBD binding of FITC phosphopeptide, fluorescence polarization | Potency, µM, inactives show max response, negative = inhibition, actives largely listed as inhibitors | 2.8% of 360,000 active | AID 720504; also: series mostly up to about 57 µM; % is scaled to controls: 0 for no effect and ±100 for the full control effect; nearly all actives have a fitted effect of over 65% in size
GCN5L2 inh = inhibitors of human GCN5L2 histone acetyltransferase; Potency, µM (titrated, usually from 58.9 µM), without a hit: at the highest dose activity change, negative = inhibition, hits mostly inhibitors; 0.21% of 390,000 active; GCN5L2 HAT assay, ThioGlo1 CoA-SH fluorescence; Q92830; also: % is scaled to controls: 0 for no effect and ±100 for the full control effect
Target sequence (Q92830 whole entry, looked up): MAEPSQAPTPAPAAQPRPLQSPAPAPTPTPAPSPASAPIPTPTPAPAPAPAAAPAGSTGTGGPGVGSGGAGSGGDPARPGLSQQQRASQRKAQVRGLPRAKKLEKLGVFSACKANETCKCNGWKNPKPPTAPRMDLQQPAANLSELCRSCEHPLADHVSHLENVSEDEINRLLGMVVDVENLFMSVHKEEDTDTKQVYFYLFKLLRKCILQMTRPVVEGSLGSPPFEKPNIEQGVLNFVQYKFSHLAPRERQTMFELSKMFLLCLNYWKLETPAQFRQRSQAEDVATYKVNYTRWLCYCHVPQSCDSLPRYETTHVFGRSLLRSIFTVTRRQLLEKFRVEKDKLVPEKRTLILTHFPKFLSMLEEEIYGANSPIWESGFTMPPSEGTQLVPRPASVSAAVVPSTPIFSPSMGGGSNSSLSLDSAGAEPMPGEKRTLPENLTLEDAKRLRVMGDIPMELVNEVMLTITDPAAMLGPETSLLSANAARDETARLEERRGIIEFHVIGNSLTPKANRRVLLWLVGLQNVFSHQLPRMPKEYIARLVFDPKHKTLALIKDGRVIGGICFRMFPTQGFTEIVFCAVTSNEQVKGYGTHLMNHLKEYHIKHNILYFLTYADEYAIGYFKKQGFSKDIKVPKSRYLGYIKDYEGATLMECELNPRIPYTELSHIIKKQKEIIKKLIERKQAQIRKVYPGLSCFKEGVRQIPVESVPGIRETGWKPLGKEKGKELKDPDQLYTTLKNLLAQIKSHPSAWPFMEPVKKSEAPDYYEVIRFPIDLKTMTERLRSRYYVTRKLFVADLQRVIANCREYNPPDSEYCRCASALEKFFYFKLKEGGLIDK
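Compounds, pin-transferred from DMSO stocks, meet 20nM GCN5L2 for 15 min before the reaction begins with H3(1-25) peptide (75uM) and acetyl-CoA (70uM). Thiol-reactive ThioGlo1 reports CoA release over 20 min at room temperature.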
VDR inh = blocks the human vitamin D receptor. P11473. VDR-SRC2-3 peptide fluorescence polarization, 2 h. Potency, µM, for the others: max response, negative = inhibition, actives largely listed as inhibitors. 0.93% of 400,000 active. AID 504847; also: % is scaled to controls: 0 for no effect and ±100 for the full control effect
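After 23 nl compound addition and a short centrifugation, plates sat for 2 hours at ambient temperature; polarization of fluorescence then indicated loss of VDR binding to peptide SRC2-3.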
USP1-UAF1 inh = USP1/UAF1 (human) deubiquitinase inhibition; recombinant USP1/UAF1, Ub-Rhodamine cleavage fluorescence; Potency, µM (series often up to 57.1 µM), without a hit: top-dose activity change, negative = inhibition, usual class: inhibitors; 0.23% of 390,000 active; also: % is scaled to controls: 0 for no effect and ±100 for the full control effect; nearly all actives have a fitted effect of over 60% in size
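USP1/UAF1 complex at 1 nM was preincubated with compound for 15 min at room temperature, then Ub-Rho substrate (150nM final) was added. Fluorescence (480/540 nm) was read kinetically, 6 reads every 60 seconds.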
TSG101-PTAP inh = blocks PTAP/TSG101 interaction to inhibit HIV-1 budding; Q99816; Potency, µM (highest dose often 115 µM), for inactives: at the highest dose activity change, negative = inhibition, hits mostly inhibitors; Fluorescence polarization, FITC-PTAP peptide / Tsg101 binding; 340,000 tested, under 10 active; active = well fitted inhibition curve with a large enough effect in the main read-out, with a control signal flat, not every such curve was filed as active; inconclusive = small, poorly fitted or top-dose-only effect, or effect the other way, or a change in a side signal; inactive = no such curve, though single readings can be large or run the other way; also: % of control where 0% means no effect
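Fluorescence anisotropy tracks displacement of a FITC-tagged PTAP peptide (50 nM) from the Tsg101 binding domain (10 uM), following a 20 min room-temperature incubation at pH 7.5.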
An asterisk follows results filed as active; ? = inconclusive; nt = not tested or not shown; [ ] = another dose, or the depositor's remark. Unless noted, calls follow the shape of the dose curve; as a rule, active = well fitted curve in the direction sought with a large enough effect; inconclusive = small, poorly fitted or top-dose-only effect, or another doubt; inactive = no such curve, though single readings can be large; an effect the other way counts as inactive or inconclusive. Potency is read from the fitted curve at half-maximal effect.

SMILES	PLK1 PBD inh	GCN5L2 inh	VDR inh	USP1-UAF1 inh	TSG101-PTAP inh
CCC1(C)Cc2c(sc3nn[nH]c(=O)c23)CO1 (stereo unspecified)	21µM*	-4%[0.501 µM]	-18%	-11%	0%
COc1ccc(N2CCN(C(=O)c3ccc(F)cc3)CC2)c([N+](=O)[O-])c1	-10%	-2%	2%	3%	1%
Cc1ccc(SCC(=O)Nc2ccc(O)c(-c3nc4cc(C)ccc4o3)c2)cc1	nt	-10%	15%	-6%	nt
Cc1cccn2c(=O)c(/C=C(\C#N)C(=O)NC3CCS(=O)(=O)C3)c(N3CCC(C)CC3)nc12 (stereo unspecified)	1%	-2%	-3%	-5%	-5%
O=C(/C=C/c1cccc([N+](=O)[O-])c1)c1ccc([N+](=O)[O-])o1	5.3µM*	nt	2.8µM*	?	0%
COc1cccc(-n2nnnc2SCC(=O)Nc2ccc(NC(C)=O)cc2)c1	24µM*	-3%	-18%	-6%	-2%
NS(=O)(=O)Nc1cccc2cccnc12	nt	nt	-16%	nt	nt
CCOc1c(Br)cc(/C=C2/SC(=O)N(CC(=O)N3CCCC3)C2=O)cc1OC	-12%	-1%	1%	-9%	0%
Cc1cccc(C(=O)OCC(=O)c2c(C)[nH]c3ccccc23)c1O	5%	-1%	10%	-13%	?
CCc1c(C)sc(NC(=O)Cn2nc(C)c([N+](=O)[O-])c2C)c1C(N)=O	6µM*	-4%	?	-20%	-2%
Cc1ccc(S(=O)OCC(=O)Nc2cc(Cl)ccc2N2CCOCC2)cc1 (stereo unspecified)	17µM*	-11%	?	-22%	-6%
COc1ccc(C(=O)N2CCC[C@@]3(CCN(c4ccncc4)C3)C2)cc1	nt	7%	14%	nt	nt
COC(=O)C[C@H](NC(=O)[C@H](C)NC(=O)[C@@H](NC(=O)OCc1ccccc1)C(C)C)C(=O)CF	nt	-11%	14%	nt	nt
CCOC(=O)c1sc(NC(=O)/C=C/c2cnn(CC)c2C)c(C(=O)OCC)c1C	13µM*	-7%	?	-13%	-12%
CCOC(=O)c1c(C)sc(-c2c(-c3cc(C)ccc3C)[nH]c3c2c(=O)n(C)c(=O)n3C)c1O	nt	-13%	6%	28µM*	nt
CCCCNC(=O)C1CCN(c2nc3ccccc3nc2C(F)(F)F)CC1	nt	24%	7%	-5%	nt
COc1cc(Cl)c(C)cc1NC(=O)CSc1nc2c(c(=O)[nH]1)CCCC2	nt	-3%	15%	-2%	nt
CNc1nc(-c2cccc(NS(C)(=O)=O)c2)nc2ccccc12	nt	?	45µM*	nt	nt
Oc1cccc(O)c1O	nt	-29%	79µM*	nt	nt
O=C(Nc1ccccc1)c1cc2ccc3ccccc3c2s1	-2%	-3%	-9%	-21%	-3%
CNC(=S)NNC(=O)c1ccc(=O)n(Cc2ccc(Cl)cc2Cl)c1	-16%	-4%	-16%	-14%	-5%
Cc1c(/C=C/C(=O)c2cccs2)cnn1C	3.4µM*	-16%	?	-14%	-1%
COc1ccc(C(=O)c2ncc(C(F)(F)F)cc2Cl)cc1	24µM*	-9%	?	-12%	1%
O=C(NCc1cccc(C(F)(F)F)c1)c1cccc2c1C(=O)c1ccc(N3CCC(Cc4ccccc4)CC3)cc1S2(=O)=O	-29%	-3%	-7%	25µM*	?
Clc1ccc(SCCCCN2CCNCC2)cc1	24µM*	-5%	-11%	-17%	-4%
SMILES	PLK1 PBD inh	GCN5L2 inh	VDR inh	USP1-UAF1 inh	TSG101-PTAP inh
Cc1ccc(C=Nc2ccccc2C(N)=O)o1	2%	-6%	4%	-11%	-1%
CC1(C(=O)Nc2ccc(Cl)cc2)Cc2c(-c3ccc4c(c3)OCO4)ccnc2O1 (stereo unspecified)	5%	nt	nt	nt	nt
Fc1ccc(Nc2nc(-c3cccc(Cl)c3)c3c(n2)-c2ccccc2OC3)cc1	nt	-5%	17%	-25%	nt
O=C(NC1=C(Nc2ccc(Cl)cc2)C(=O)c2ccccc2C1=O)c1ccccc1	-20%	-6%	-9%	?	-3%
Cn1c(SCC(=O)N2CCCC2)nc2cccnc21	-8%	-2%	-6%	-11%	-2%
COc1cc(/C=C2\SC(=S)N(CCCCC(=O)O)C2=O)ccc1OS(=O)(=O)c1ccc(C)cc1	30µM*	?	?	?	-4%
